Assay outcomes as filed in PubChem BioAssay.
S2 tox: Viability Counterscreen for Primary qHTS for Inhibitors of ATXN expression; S2 cells (HEK-293 line with an ATXN2-luciferase reporter) viability, CellTiter-Fluor protease fluorescence, 24 h; Potency, µM (top dose mostly 56.7 µM), actives largely listed as cytotoxic; 400,000 compounds, 0.49% hits; AID 651635, 2014; further: nearly all actives have a fitted effect of over 40% in size
ATXN2 expr inh: Primary qHTS for Inhibitors of ATXN expression. HEK-293 ATXN2-luciferase reporter, luminescence, 24 h. Potency, µM (series often up to 57 µM), without a hit: top-dose activity change, negative = inhibition, usual class: inhibitors. 360,000 compounds, 0.72% hits; further: on the % scale 0 is the no-effect control and ±100 the full control effect; nearly all actives have a fitted effect of over 55% in size
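qHTS (up to 57 uM final) was run with 24 h compound exposure of reporter cells at 37 °C. Each well was multiplexed: SteadyGlo luminescence measured ATXN2-luciferase expression after a fluorogenic Gly-Phe-AFC viability readout (25 uM final).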
TGFb SMAD3 inh: qHTS for Inhibitors of TGF-b | AID 588855, 2011 | Potency, µM (doses to about 46.1 µM), for inactives: at the top dose activity, negative = inhibition, usual class: inhibitors | HepG2 CAGA-GFP TGF-b/SMAD3 reporter, GFP fluorescence, 18 h; TGF-beta stimulated, 500 pg/mL final | 410,000 compounds, 1.2% hits; further: on the % scale 0 is the no-effect control and ±100 the full control effect; nearly all actives have a fitted effect of over 65% in size
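GFP signal (ex488/em500-530) from TGF-beta-stimulated HEPG2 CAGA-GFP cells, 500 pg/mL final, 18 h at 37 degrees C in DMEM plus 1% FBS, normalized to unstimulated and DMSO-stimulated controls.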
VP16 counter: VP16 counterscreen qHTS for inhibitors of ROR gamma transcriptional activity; Drosophila S2 Gal4-VP16 UAS-luciferase, luminescence, 20 h; Potency, µM (series often up to 53.6 µM), for the others: top-dose activity, negative = inhibition, usual class: inhibitors; 310,000 compounds, 3.5% hits; AID 2546, 2010;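 further: Gal4-VP16 expression switched on by copper sulfate through the metallothionein promoter; on the % scale 0 is the no-effect control and ±100 the full control effect; nearly all actives have a fitted effect of over 50% in size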
HepG2 viability: qHTS for Inhibitors of TGF-b: Cytotox Counterscreen. HepG2 CAGA-GFP viability, ATP luminescence, 18 h. Potency, µM (top dose mostly 46.1 µM), for inactives: at the top dose activity change, negative = cytotoxicity, most hits filed as cytotoxic. 410,000 compounds, 0.76% hits
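CellTiter-Glo luminescence gave cytotoxicity after 18 hours at 37 degrees C. The cells were HepG2 CAGA-GFP in 1% FBS DMEM, stimulated with 500 pg/mL TGF-beta after compound addition. %Activity was normalised to no-cell wells (complete cell-killing) and DMSO (no toxicity), and curves were fitted and classified.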
RORgamma inh: qHTS for inhibitors of ROR gamma transcriptional activity | Potency, µM (titrated, usually from 53.6 µM), for the others: at the highest dose activity change, negative = inhibition, usual class: inhibitors | Drosophila S2 Gal4-RORgamma UAS-luciferase reporter, 20 h | 310,000 compounds, 5.4% hits | Nuclear receptor ROR-gamma (Mus musculus), P51450; further: on the % scale 0 is the no-effect control and ±100 the full control effect; nearly all actives have a fitted effect of over 60% in size
Target sequence (P51450 whole entry, looked up, the tested form may be a part): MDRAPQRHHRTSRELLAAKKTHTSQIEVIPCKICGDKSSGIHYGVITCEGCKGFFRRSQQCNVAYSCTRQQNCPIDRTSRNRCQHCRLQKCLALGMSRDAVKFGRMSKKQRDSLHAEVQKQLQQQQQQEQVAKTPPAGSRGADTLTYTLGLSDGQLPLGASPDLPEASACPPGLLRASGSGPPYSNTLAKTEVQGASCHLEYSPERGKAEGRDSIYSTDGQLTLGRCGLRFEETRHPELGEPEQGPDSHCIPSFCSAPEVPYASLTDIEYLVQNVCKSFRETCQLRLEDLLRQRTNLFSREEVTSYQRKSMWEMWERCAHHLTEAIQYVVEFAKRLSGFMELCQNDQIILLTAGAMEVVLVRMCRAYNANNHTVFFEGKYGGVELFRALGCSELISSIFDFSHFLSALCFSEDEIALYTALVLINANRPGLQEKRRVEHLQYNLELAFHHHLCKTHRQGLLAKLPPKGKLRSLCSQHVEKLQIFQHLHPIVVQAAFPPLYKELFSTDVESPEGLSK
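Drosophila Schneider cells stably carrying a metallothionein-driven Gal4 DBD–ROR gamma fusion and a UAS-Photinus luciferase reporter were exposed to compound for 1 hr, then induced with copper sulfate (700 uM final) for 20 hr at ambient temperature before luminescence reading.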
An asterisk follows results filed as active; i = inactive; u = inconclusive; x = no result given; ! = not confirmed by another sample; [ ] = another dose, or the depositor's remark. Shown are actives, neighbours in structure and some others; about 6.1% of the full set was active somewhere. The call rests on the fitted dose curve; in most records, active means well fitted curve in the direction sought with a large enough effect; inconclusive means small, poorly fitted or top-dose-only effect, or another doubt; inactive means no such curve, though single readings can be large; an effect the other way counts as inactive or inconclusive. Potency means the concentration at half of the fitted maximal effect.

SMILES	S2 tox	ATXN2 expr inh	TGFb SMAD3 inh	VP16 counter	HepG2 viability	RORgamma inh
Cc1cccc(NC(=S)N(CCCN2CCOCC2)Cc2cn(C)c3ccccc23)c1	i	u	4%	-22%	0%	11µM*
COc1ccc(-n2cc(CN[C@H]3CCCCNC3=O)c(-c3cccc(F)c3)n2)cc1	i	-4%	u	-5%	-32%	-1%
C[C@H](NC(=O)c1nc[nH]c1C(=O)N[C@@H](C)c1ccccc1)C(=O)OC(C)(C)C	i	11%	-16%	6.3µM*	-16%	2.8µM*
COc1ccc(C[C@H]2CN3C(=NC[C@@H]3Cc3ccccc3)N2CCNC(=O)c2ccc(C)c(Br)c2)cc1	x	22µM*	u	u	13µM*	u
Cc1cc(C)n(-c2ccc(C(=O)Nc3ccc(S(=O)(=O)N(C)C)cc3)cc2)n1	u	u	-13%	-6%	-38%	u
COc1ccc(CCNC(=S)NC(=O)c2cccc([N+](=O)[O-])c2)cc1OC	i	2%	-1%	16µM*	-15%	13µM*
CCOc1cc([N+](=O)[O-])cc(/C=N/NC(=O)c2c(-c3ccccc3)noc2C)c1O	i	u	u	0.63µM*	-32%	0.63µM*
O=C(Cn1ncc2c3ccccc3n(Cc3ccccc3)c2c1=O)NCCCN1CCCCC1	u	-12%	u	x	-24%	x
Oc1ccc(/C=N/NC(=S)Nc2cccnc2)cc1O	i	5%	-1%	u	-26%	8.9µM*
CCOC(=O)c1cccc(NC(=S)NCc2ccc(C)cc2)c1	i	5%[11.3 µM]	1%	u	-21%	10µM*
COc1cccc(C(=O)NCC(c2ccc(N(C)C)cc2)N2CCc3ccccc32)c1OC (stereo not given)	x	x	u	x	-28%	x
COc1ccc(N/N=C(\C#N)C(=N)SCc2ccccc2)cc1	i	x	u	16µM*	1%	u
CN(C)c1ncc2nc(-c3cccs3)c(=O)n(CCC#N)c2n1	x	x	x	-6%	x	-14%
COC(=O)CC(=O)CSc1nc2cc(C(=O)NC(C)C)ccc2c(=O)n1CCc1ccccc1	u	-25%	-26%	x	-5%	x
Nc1nc(CCl)nc(Nc2ccc3ccccc3c2)n1	3.4µM*	3.8µM*	u	u	-64%	u
Nc1c(C(=O)NCC2CCCO2)sc2nc3c(c(-c4ccco4)c12)CC/C3=C\c1ccco1 (stereo not given)	i	4%	18µM*	-2%	6%	9%
Cc1ccc(S(=O)(=O)C(NC(=O)c2ccccc2)=C(Cl)Cl)cc1	u	u	-22%	x	-29%	x
CCOc1ccc(CCNC(=O)c2sc3ncccc3c2-n2c(C)ccc2C)cc1	u	-10%	u	x	-29%	x
O=C(Nc1nncs1)C(Sc1ccccc1)c1ccccc1 (stereo not given)	u	-9%	u	-24%	0%	11µM*
Cc1onc(-c2ccccc2)c1C(=O)N/N=C/c1c[nH]c2ccccc12	i	u	-17%	7.1µM*	-90%	2.8µM*
CCCCn1nnnc1C(c1cc2ccccc2o1)N1CCN(c2cc(C)nc3ccccc23)CC1 (stereo not given)	4.5µM*	u	x	x	x	x
O=C(NNC(=S)NC1CCCCC1)c1ccccc1O	i	-9%	u	-12%	-23%	14µM*
N#C/C(C(=O)N1CCCCC1)=C1\Nc2ccccc2S1	i	70%	-20%	x	-3%	1%[0.365 µM]
O=C(NC(=S)N1CCCCCC1)c1ccccc1Cl	i	-26%	-8%	1µM*	-21%	0.79µM*
CCCCOc1ccc(-c2nnc(-c3ccncc3)o2)cc1	i	26%	-4%	2%	-36%	22%
SMILES	S2 tox	ATXN2 expr inh	TGFb SMAD3 inh	VP16 counter	HepG2 viability	RORgamma inh
Cc1ccc(Cc2c(-c3ccc(F)cc3)nc3cc(C)ccn23)cc1	28µM*	-26%	u	x	-37%	x
COCC(C)n1c(-c2ccc3c(c2)NC(=O)CO3)csc1=Nc1ccc(OC(F)F)cc1 (stereo not given)	i	-39%	u	u	13µM*!	u
O=C(O)c1ccc(Cn2cc(/C=C\[N+](=O)[O-])c3ccccc32)o1	x	x	7%	-4%	12%	-43%
CCOC(=O)c1c(NC(=S)Nc2ccccc2)sc2c1CCN(CC)C2	x	1%	34%	-3%	-28%	8%
CCc1ccc(CNC(=O)Cc2ccc(NC(=O)N3CCSc4ncccc43)cc2)cc1	x	x	0%	x	-18%	x
Cc1cccc(NC(=O)c2sc3nc4n(c(=O)c3c2C)N=C(c2ccc(F)cc2)CS4)c1C	i	-8%	-2%	x	-14%	x
O=C1CC(SCc2nc3ccccc3[nH]2)C(=O)N1c1ccc(Cl)cc1 (stereo not given)	i	-1%	-7%	6.3µM*	2%	3.5µM*
Cc1ccc(CCNC(=O)CSCc2nc(-c3ccc(C)cc3)oc2C)cc1	x	x	u	x	-50%	x
CCOC(=O)c1c(C)oc(=O)c(CC)c1O	i	x	0%	x	5%	x
C/C(CCC(=O)OC[C@@H]1O[C@H](C#Cc2ccccc2)C=C[C@@H]1Oc1ccc(C)cc1)=N/O[C@@H](C)CN1CCCCc2nc(C)c(C)cc21	x	x	x	4%[10 µM]	x	0%[10 µM]
Cc1ccccc1N1CCN(CCc2nnc3n2CCCC3)CC1	i	8%	x	x	x	x
Cc1nn(C)c(Cl)c1NC(=O)OCc1ccc(F)cc1	i	-10%	-17%	1.8µM*	-4%	u
O=C(C[N+]12CCCc3cccc(c31)CCC2)c1ccccc1	x	x	u	x	-35%	x
CC1(C(=O)Nc2ccc3ccccc3c2)CC1(Br)Br (stereo not given)	i	-21%	-4%	u	5%	11µM*
COc1cc(CNCCc2ccc(F)cc2)ccc1OCc1ccc(Cl)nc1	u	u	u	-25%	-84%	2.2µM*
